Rows were chosen to be rich in hits. Some 4.2% of all compounds tested hit in one or more screens of this group.
NALP3 yeast inh: inhibitors of NALP3 inflammasome in yeast; Yeast reconstituted NLRP3/ASC/caspase-1, beta-gal luminescence, 24 h; inhibition, % at 10 µM; hit rate 0.39% among 330,000; AID 2825;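 active = inhibition of 50% or more; inactive = inhibition below 50%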;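 also: plate controls were induced DMSO wells for no effect and uninduced yeast grown without galactose for full effect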
TIM10 inh: TIM10 yeast growth inhibition | inhibition, % at 10 µM | AID 463195 | hit rate 1.4% among 330,000 | S. cerevisiae TIM10 strain growth, BacTiter-Glo luminescence, 24 h;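 active = inhibition of 40% or more at the single tested concentration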;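 also: wild-type TIM10 isogenic control strain grown at permissive 25 °C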
tim23-1 inh: inhibits growth of tim23-1 mutant yeast. S. cerevisiae tim23-1 growth, BacTiter-Glo luminescence, 24 h. inhibition, % at 20 µM. hit rate 1.3% among 330,000;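 active = growth inhibition of the mutant yeast at or above 50%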;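 also: temperature-sensitive mutant grown at 25 °C; plate controls were DMSO-treated mutant yeast for no effect and medium wells lacking yeast for full effect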
tim10-1 inh: tim10-1 yeast growth inhibition; S. cerevisiae tim10-1 ts strain growth, BacTiter-Glo, 24 h; inhibition, % at 20 µM; hit rate 2.2% among 330,000; AID 463190;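 active = inhibition of at least 40%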;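 also: mutant grown at 25 °C; 0% = DMSO wells with yeast and 100% = wells holding no yeast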
V-ATPase pH: yeast V-ATPase proton transport regulation by pHLuorin | S. cerevisiae, pHLuorin cytosolic pH fluorescence | response, % at 10 µM | hit rate 0.37% among 350,000; in the data active = response mostly above about 7.3%, no sharp cut-off; inactive = mostly below about 5.4%; also: actives read high
NALP1 inh: inhibitors of NALP1 inflammasome in yeast | S. cerevisiae NALP1/ASC/caspase-1 growth, X-gal OD620, 72 h | inhibition, % at 10 µM | hit rate 0.61% among 280,000 | AID 2071; in the data active = inhibition mostly above about 24%, no sharp cut-off; inactive = mostly below about 32%
tim23-1 confirm: tim23-1 yeast growth inhibition, confirmed; inhibition, % at 20 µM; shares compounds with tim23-1 inh; hit rate 83% among 4,400; S. cerevisiae tim23-1 growth, BacTiter-Glo luminescence, 24 h;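 active = inhibition above about 39% in either of two replicate wells at 20 µM, limit read from the data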;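 also: temperature-sensitive tim23-1 mutant grown at 25 °C; 0% = DMSO wells with yeast and 100% = medium wells without yeast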
Starred values were filed as active, the others as inactive; x = no result given.

SMILES	NALP3 yeast inh	TIM10 inh	tim23-1 inh	tim10-1 inh	V-ATPase pH	NALP1 inh	tim23-1 confirm
COc1ccccc1/C=C/C(=O)OCC(=O)c1c(N)n(C)c(=O)n(C)c1=O	0	-8	95*	8	2	20	0
C=CCOc1ccc(/C=C2\SC(=S)N(NS(=O)(=O)c3ccccc3)C2=O)cc1	11	26	60*	19	-1	-14	56*
O=C(CSc1nc2ccccc2o1)Nc1ccccc1N1CCOCC1	17	11	36	23	2	9	x
COc1ccc(-c2noc(CNC(=O)c3ccc4c(c3)OCO4)n2)cc1	17	3	53*	-38	0	2	38
N#Cc1ccc(NN=Nc2ccccc2C#N)cc1	x	x	x	x	-2	x	x
CNc1nc(NC)c2cn[nH]c2n1	x	x	x	x	-5	x	x
COc1cccc(NC(=O)N2CCc3ccccc3C2)c1	17	7	18	11	5	14	x
O=C(/C=C/c1ccc(Cl)cc1)c1ccc([N+](=O)[O-])o1	25	34	60*	-2	12*	x	10
O=c1cc(-c2ccccc2Cl)oc2c(NS(=O)(=O)c3cc(Cl)cc(Cl)c3O)ccc(O)c12	-10	27	52*	4	11	26	-222
CCOc1ccc(N2CC(O)=C(c3nc4ccccc4c(=O)[nH]3)C2=N)cc1	19	-2	-23	-30	-2	7	x
CC(C)CCOC(=O)C[N+](C)(C)CCOC1CC2CCC1(C)C2(C)C (stereo not drawn)	4	-5	8	-2	4	-7	x
CCOc1ccc(C(Nc2cccnc2)c2cc(Cl)c3cccnc3c2O)cc1 (stereo not drawn)	21	12	56*	39	-2	44*	69*
COc1cc([N+](=O)[O-])c(C)cc1NC(=O)c1ccc(OC)c(OC)c1	x	x	x	x	1	x	x
Cc1ccc(N/N=C(\Cc2nc3ccccc3[nH]2)c2ccccc2)cc1	x	x	x	x	-1	x	x
COc1ccc(C(=O)CSc2[nH]c(=O)cc(C(F)(F)F)c2C#N)cc1	0	-23	11	1	0	23	x
O=C(Nc1ccc(Cl)cc1)N1CCC(c2nc(-c3cccs3)no2)CC1	29	-19	45	32	-1	25	x
CN(CC(=O)Nc1ccc(SC(F)F)cc1)C1CCCCC1	18	-6	2	-11	0	10	x
O=[N+]([O-])c1ccc(N=Nc2c(O)[nH]c3ccc(F)cc23)cc1	9	3	50*	35	0	12	13
Cc1ccc(/C=C2/NC(=O)N(Cc3ccccc3)C2=O)o1	19	2	68*	25	1	32	58*
O=C(COCc1ccccc1)N[C@@H]1c2ccccc2CC[C@H]1OCc1ccccc1	x	17	52*	25	-2	x	38
COc1cccc(CN2CC(C(=O)N3CCCO3)CCC2=O)c1 (stereo not drawn)	12	2	-10	0	-2	10	x
COc1ccc(CNC(=S)Nc2ccccc2)cc1Cl	6	29	65*	14	-11	-22	35
CCNc1nc(N)c(C(=O)C23CC4CC(CC(C4)C2)C3)s1	6	28	61*	31	-3	-8	54*
CCCCC(=O)NC(c1ccc(N(C)C)cc1)c1ccc2cccnc2c1O (stereo not drawn)	13	-54	54*	-7	-2	-3	53*
COc1ccc2cnn(-c3ccc(OC(F)(F)Cl)cc3)c(=O)c2c1OC	20	20	12	4	-2	17	x
SMILES	NALP3 yeast inh	TIM10 inh	tim23-1 inh	tim10-1 inh	V-ATPase pH	NALP1 inh	tim23-1 confirm
COc1ccc2c(c1)OC[C@H]1[C@H]2N2C(=O)c3cc(C)ccc3NC(=O)[C@@]2(C)[C@H]1c1ccccc1	1	-5	51*	8	-2	x	58*
Cn1c(C(=O)NCCc2c[nH]c3ccccc23)cc2sccc21	20	24	57*	19	0	9	57*
COc1ccccc1-c1sc2ccccc2c1-c1ccc(O)cc1	15	33	55*	-19	4	x	4
S=C1NCN(Cc2cccnc2)CN1c1cccc2ccccc12	15	5	-1	10	2	3	x
Cc1cc(C)nc(OC(=O)c2ccc(Cl)cc2Cl)n1	-16	4	74*	27	x	-6	67*
CCCCN1C(=O)/C(=C/C=C2\Oc3ccccc3N2CC)SC1=S	x	x	x	x	4	9	x
Clc1ccc(-c2csc3ncnc(Cl)c23)cc1	-7	-13	60*	9	-4	20	42*
O=Cc1cn(-c2ccccc2)nc1-c1cccnc1	38	40	62*	28	3	17	57*
Cc1ccsc1/C=N/NC(=O)c1ccc(Cn2cc(Br)cn2)o1	-1	-11	-9	-12	3	30	x
COc1ccc(OC)c(NC(=O)c2nc(S(=O)(=O)Cc3ccccc3)ncc2Cl)c1	-6	34	73*	11	2	-8	-43
Nc1ccc(O)c2c1C(=O)c1ccccc1C2=O	10	1	53*	13	2	-16	55*
CC(=O)Nc1ccc(S(=O)(=O)N(Cc2cccnc2)Cc2cc3ccc(C)cc3[nH]c2=O)cc1	0	14	52*	38	-3	17	53*
COc1ccc2c(=O)c(-c3ccccc3)coc2c1	39	-2	17	-5	4	6	x
CCC1([N+](=O)[O-])COC(C=Cc2ccccc2)OC1 (stereo not drawn)	x	x	x	x	6	x	x
C[C@H](CO)N1C[C@H](C)[C@@H](CN(C)C(=O)C2CCOCC2)Oc2ncc(Br)cc2C1=O	x	x	x	x	0	x	x
CC(=O)Nc1ccc(S(=O)(=O)Nc2cccc(-n3c(C)nc4ccccc4c3=O)c2)cc1	0	-2	2	-3	0	x	x
CC(C)CN=Cc1c(O)c([N+](=O)[O-])cc2oc3c(c12)CCCC3	42	40	66*	37	2	50*	1
NC1=C(Br)C(=O)c2ccccc2C1=O	29	33	56*	25	-4	16	52*
O=C(Nc1nc2ccccc2s1)C1CCCN1S(=O)(=O)c1ccc(Cl)cc1 (stereo not drawn)	14	7	55*	40	-1	22	50*
CNc1ccc(/C=C(\C#N)c2ccccn2)cc1[N+](=O)[O-]	14	-20	-1	16	0	4	x
CCC(C)NC(=O)C1CCN(S(=O)(=O)c2ccc(-n3cnnn3)cc2)CC1 (stereo not drawn)	3	10	2	-8	6	9	x
COc1ccccc1-c1cc(C(=O)NCc2ccc(F)cc2)no1	29	36	42	39	0	3	x
Cc1cccc(/N=C/c2c(O)ccc3oc4c(c23)CCCC4)n1	2	37	70*	37	2	36	74*
